Out of some 330,000 compounds screened, about 1,900 (0.58%) were called active. Roughly 4% stayed inconclusive and do not appear here. Cut-off read from the data, not from the text of the source: inconclusive = inhibition above about 70% without an active follow-up result; inactive = below that. These entries were drawn from the full list. Potency and affinity values are given separately.
Experiment: M. tuberculosis growth inhibition, HTS (AID 449762);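 note: bacterial growth assessed after seven days of incubation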
Settings: M. tuberculosis H37Rv growth inhibition, 7H9 media; at 25 µM; active compounds read high

Row | Structure (SMILES) | inhibition
1 | O=[N+]([O-])c1ccc(N=Cc2ccc(Br)c([N+](=O)[O-])c2)cc1 | -2.74% (inactive)
2 | C(=Nc1ccc(Nc2ccccc2)cc1)c1ccc2ccccc2c1 | 1.29% (inactive)
3 | Cc1ccc(NC(=O)CCSc2ccccn2)cc1 | -4.42% (inactive)
4 | Cc1cccc(N2CCN(C(=O)C3CCN(S(=O)(=O)c4cccc5cccnc45)CC3)CC2C)c1 (configuration not stated) | -1.75% (inactive)
5 | Cc1cc(C)c(NC(=O)COC(=O)Cn2nc(-c3ccccc3)oc2=O)c(C)c1 | 3.1% (inactive)
6 | C[C@@H]1C[C@H]2OC(=O)C3(CO3)[C@H]2[C@H](O)[C@]2(C)C(=O)C3OC3[C@@H]12 (some centres not stated) | -4.69% (inactive)
7 | C=C1C(=O)O[C@@H]2C[C@@H](C)[C@H]3C=CC(=O)[C@]3(O)C[C@@H]12 | 7.75% (inactive)
8 | Cc1cccc(NC(=O)NNC(=O)COc2ccc3ccccc3c2)c1 | -0.35% (inactive)
9 | COc1ccc(OC)c(C(c2nnnn2C2CCCC2)N2CCN(c3ccc(F)cc3)CC2)c1 (configuration not stated) | 4.35% (inactive)
10 | O=C1C(=O)N(c2ccccn2)C(c2ccc(F)cc2)/C1=C(/O)c1ccc(Br)cc1 (configuration not stated) | -4.6% (inactive)
11 | CC1CCCC(NC(=O)NC(=O)COC(=O)c2ccc(O)cc2O)C1C (configuration not stated) | 0.995% (inactive)
12 | CC1CCCC(NC(=O)CSC2CCCCC2)C1C (configuration not stated) | 3.14% (inactive)
13 | Cc1cccc(OCC(=O)NNC(=O)Cn2c(=O)cnc3ccccc32)c1 | -8.21% (inactive)
14 | O=C(CSc1nc(=O)n2ccccc2n1)Nc1cccc2ccccc12 | 5.25% (inactive)
15 | N#Cc1ccccc1OCC(=O)N1N=C(c2cccs2)CC1c1ccco1 (configuration not stated) | 1.37% (inactive)
16 | c1ccc(-c2cc3ncccc3cn2)cc1 | -4.81% (inactive)
17 | c1ccc(-c2cn3c(n2)CCC3)cc1 | -1.06% (inactive)
18 | O=C(Nc1cccc2c1CCCC2)c1ccccc1F | 10.2% (inactive)
19 | CC(=O)c1ccc(-n2c(CCC(=O)O)ccc2-c2cccs2)cc1 | -2.12% (inactive)
20 | NC(=O)c1ccc(-n2c(CCC(=O)O)ccc2-c2cccs2)cc1 | -1.94% (inactive)
21 | CCc1ccc(NC(=O)CC2C(=O)N(c3ccc(OC)cc3)C(=O)N2CCOC)cc1 (configuration not stated) | -1.31% (inactive)
22 | CC(C)CNC(=O)c1c(N)n(/N=C/c2ccccn2)c2nc3ccccc3nc12 | 4.33% (inactive)
23 | CCC(C)NC(=O)c1c(N)n(/N=C/c2cccnc2)c2nc3ccccc3nc12 (configuration not stated) | 27.8% (inactive)
24 | COc1ccc(/C=C/C(=O)Nc2ccccc2Cl)cc1S(=O)(=O)N1CCOCC1 | -10.4% (inactive)

Row | Structure (SMILES) | inhibition
25 | COc1ccc(Cn2nnnc2CN2CCc3ccccc32)cc1 | 1.54% (inactive)
26 | O=C(COC(=O)c1nsc(Cl)c1Cl)NC1CCCCC1 | 0.77% (inactive)
27 | CC(OC(=O)c1snc(C(=O)NC2CCCCC2)c1N)C(=O)NC1CCCCC1 (configuration not stated) | -2.81% (inactive)
28 | c1ccc(-c2nc3cccnc3nc2-c2ccccc2)cc1 | -12.8% (inactive)
29 | Nc1c(-c2ccccc2)nc(Cl)nc1-c1ccccc1 | 15.6% (inactive)
30 | COc1ccc(S(=O)(=O)NCC(=O)N(CC(=O)NCC2CCCO2)Cc2ccccc2)cc1 (configuration not stated) | -4.12% (inactive)
31 | COc1ccc(CCNC(=O)C(=O)NCc2ccc(C(C)C)cc2)cc1OC | -15.8% (inactive)
32 | COc1ccc(NC(=O)CN2C(=O)NC(c3ccccc3)(c3ccccc3)C2=O)cc1 | -1.71% (inactive)
33 | COc1ccc(C2(c3ccc(OC)cc3)NC(=O)N(CC(=O)Nc3ccc(C(N)=O)cc3)C2=O)cc1 | -7.66% (inactive)
34 | CC(C)CCc1noc(CN(CC2CCC2)CC2CCCO2)n1 (configuration not stated) | -1.94% (inactive)
35 | O=C(COC(=O)Cc1ccc(S(=O)(=O)N2CCOCC2)s1)Nc1ccc([N+](=O)[O-])cc1 | -2.45% (inactive)
36 | Cc1ccc(CNC(=O)c2ccc(N3CCC4(CC3)CC(c3ccccc3)=NO4)c(NC(=O)c3ccc(Cl)c([N+](=O)[O-])c3)c2)cc1 | -10.7% (inactive)
37 | Cc1ccc(NC(=O)CCN2C(=O)c3cccc([N+](=O)[O-])c3C2=O)c(Br)c1 | 7.28% (inactive)
38 | Cc1cccc(NC(=O)CCN2C(=O)c3cccc([N+](=O)[O-])c3C2=O)c1 | -5.47% (inactive)
39 | O=C(CN1C(=O)COc2ccccc21)c1cccc(Cl)c1 | 1.54% (inactive)
40 | CCCCN=C1CC(C)(C)CC(=O)/C1=C(/O)CCC | -2.63% (inactive)
41 | CCCN=C1CC(C)(C)CC(=O)/C1=C(/O)CCC | -3.03% (inactive)
42 | CC(=O)Nc1ccc(C(=O)NNC(=O)C2CC2)cc1 | -9.13% (inactive)
43 | O=[N+]([O-])c1cccc2c([N+](=O)[O-])cccc12 | 9.13% (inactive)
44 | Cc1ccccc1[N+](=O)[O-] | -10.8% (inactive)
45 | COc1cccc(CN(C)CC(=O)NCc2ccc(C)cc2)c1 | 7.23% (inactive)
46 | COC(=O)CN1C(c2ccccc2)=Nc2ccc(Cl)cc2C1c1ccccc1 (configuration not stated) | 55.5% (inactive)
47 | NNC(=O)CN1C(c2ccc(Cl)cc2)=Nc2ccc(Br)cc2C1c1ccccc1 (configuration not stated) | 0.4% (inactive)

Reference: PubChem BioAssay AID449762 (Southern Research Specialized Biocontainment Screening …, 2010)
